In PubChem BioAssay (EPA / NIEHS):
Active and inactive are the calls of the source. How the source made its calls: active means hit-call score of the fitted dose curve at least 0.9, where 1 is the maximum; inactive means score below 0.9.

test: ATG_ISRE_CIS: Attagene CIS-FACTORIAL HepG2 Assay for human Interferon Regulatory Factor 1 (IRF1) binding to an Interferon-Stimulated Response Element (ISRE) (AID 2282948); conditions: HepG2 ISRE cis-reporter (Attagene), mRNA transcription readout; actives raise or lower the signal
Protocol: ATG_CIS is a cell-based, multiplexed-readout assay that uses HepG2, a human liver cell line, with measurements taken at 24 hours after chemical dosing in a 24-well plate.ATG_ISRE_CIS is one of 52 assay component(s) measured or calculated from the ATG_CIS assay. It is designed to make measurements of mRNA induction, a form of inducible reporter, as detected with fluorescence intensity signals by Reverse transcription polymerase chain reaction (RT-PCR) and Capillary electrophoresis technology.Data from the assay component ATG_ISRE_CIS was analyzed into 1 assay endpoint. This assay endpoint, ATG_ISRE_CIS, was analyzed with bidirectional fitting relative to DMSO as the negative control and baseline of activity. Using a type of inducible reporter, measures of mRNA for gain or loss-of-signal activity can be used to understand the reporter gene at the transcription factor-level as they relate to the gene IRF1. Furthermore, this assay endpoint can be referred to as a primary readout, because this assay has produced multiple assay endpoints where this one serves a reporter gene function. To generalize the intended target to other relatable targets, this assay endpoint is annotated to the dna binding intended target family, where the subfamily is interferon regulatory factors.
Human liver HepG2 cells are transiently transfected with multiple reporter transcription units (MRTUs) in 6-well plates using FuGene 6 reagent (Roche; 3 ml FuGene/1 mg DNA). The MRTU constructs are regulated by a cis-regulating element (promoter). […] A major difference between the CIS and TRANS system is that in CIS activities of endogenous TFs are measured, whereas the TRANS assay evaluates changes in activities of exogenous, chimeric NR-Gal4 proteins. […] At the end of 24 hour incubation, total RNA was isolated using TriZol reagent (Invitrogen). The isolated RNA is then reverse-transcribed using oligo(dT) primer and Mo-MLV reverse transcriptase (Invitrogen) with DNAse I (Ambion) treatment for 30 min. The one-tenth of the produced cDNA was amplified by PCR using Taq DNA polymerase (Invitrogen) and two reporter sequence-specific primers. The PCR products were fluorescently labeled by primer extension with 6-arboxyfluorescein (6-FAM) 5'-labeled reporter sequence-specific primer (2 min at 95 C, 20 s at 68 C and 10 min at 72 C) and these products were digested with 5U of HpaI (New England Biolabs) for 2h at 37 C. The fragments were purified using Qiaquick PCR columns (Qiagen), analyzed on an ABI 3130xL genetic analyzer (Applied Biosystems) with peak positions identified by using a set of X-rhodamine (ROX)-labeled MapMarker1000 molecular weight standards (BioVentures). The raw capillary electrophoresis data was processed using Attagraph software (Attagene).

outcome, inactive:
COC(F)(F)C(F)(C(F)(F)F)C(F)(F)F
CC(=O)c1ccc2c(c1)CCCC2
O=c1cc[nH]c(=S)[nH]1
CC(=O)OC1C2(C)CCC(C2)C1(C)C (stereo not given)
c1ccc(CCCc2ccncc2)cc1
CCC(C)(C)C1CCCCC1OC(C)=O (stereo not given)
CCCCC(CC)COC(=O)c1ccccc1O (stereo not given)
CCCCCCC(O)CO (stereo not given)
Nc1nc2ccccc2[nH]1
C=C(C)C(=O)OCCO
CCN(CC#N)c1cccc(C)c1
CCCCOCCOC(=O)COc1nc(Cl)c(Cl)cc1Cl
CC(C)=CC1CC(C)CCO1 (stereo not given)
CC(C)=CCC/C(C)=C\C#N
COc1cc(C)ccc1C(C)C
CC(C)C(=O)C(C)C
CC(=O)Oc1ccc(C(C)=O)cc1
O=c1[nH]nc(-c2ccc([N+](=O)[O-])o2)o1
O=C(O)CCCCCCCCCC(=O)O
Cc1ccc2oc(=O)ccc2c1
c1ccc2c(c1)ccc1cc3c(ccc4ccccc43)cc12
CC(C)=CCC[C@H](C)CCO
Cc1cc(C)c(C)c(O)c1
Nc1ccc2cc3ccccc3cc2c1
CCOc1ccc(N)c([N+](=O)[O-])c1
COc1ccc(NC(C)=O)cc1N
O=C(C=Cc1ccccc1)OCc1ccccc1
O=C1CCCC1
C=C(C)CCO
CC=CC(F)(F)C(F)(F)C(F)(F)F
[Cl][In]([Cl])[Cl]
CC(=O)OCC(C)OC(C)=O (stereo not given)
CCCCCCOc1cc(C)c(O)c(C)c1C
CCCCCCCCC(=O)OCC
O=C(Nc1ccccc1SSc1ccccc1NC(=O)c1ccccc1)c1ccccc1

AC50, active:
CCOC(=O)N1CCC(=C2c3ccc(Cl)cc3CCc3cccnc32)CC1 7.19 µM
SCCc1cnccn1 43.3 µM
O=C(/C=C/C=C/c1ccc2c(c1)OCO2)N1CCCCC1 89.5 µM
COC(=O)C1=C(C)NC(C)=C(C(=O)OCC(C)C)C1c1ccccc1[N+](=O)[O-] (stereo not given) 11.1 µM
CCCCCCCCCCCCCCCC[n+]1ccccc1 9.02 µM
